Source: PubChem BioAssay (NCI)
About 83,000 compounds went through this panel and 20% of them were active in at least one assay; those are over-represented in the sample as a whole.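 Negative percent growth values reflect cell death: -40 means 40% of the cells present at the start died, and -100 means all died.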 Active and inactive are the calls of the source. How the source made its calls: active means growth percent below 10; inactive means the rest.

Assays:
Test in all cases: NCI-60 one-dose screen, 48 h (100 = growth as untreated, 0 = no growth, -100 = all killed)
Settings in all cases: 10 µM
[1] = tested on: EKVX NSCLC
[2] = tested on: SN12C renal
[3] = tested on: UO-31 renal
[4] = tested on: ACHN renal
[5] = tested on: A498 renal
[6] = tested on: CCRF-CEM leukemia
[7] = tested on: MOLT-4 leukemia
[8] = tested on: SR leukemia
[9] = tested on: RPMI-8226 leukemia
[10] = tested on: OVCAR-8 ovarian
[11] = tested on: OVCAR-5 ovarian
[12] = tested on: OVCAR-4 ovarian
[13] = tested on: SK-OV-3 ovarian
[14] = tested on: IGROV1 ovarian
[15] = tested on: OVCAR-3 ovarian
[16] = tested on: HS 578T breast
[17] = tested on: NCI/ADR-RES ovarian
[18] = tested on: T-47D breast
[19] = tested on: TK-10 renal
[20] = tested on: CAKI-1 renal

Measured: growth

CC(=O)n1c(-c2ccc(Cl)c(Cl)c2)cn(-c2ccc(Cl)cc2)c1=O
active: [3] 3.31% | [5] 4.91% | [6] -26.3% | [8] 0.989% | [9] -10.9% | [12] 5.33% | [14] 4.07% | [15] 3.73% | [16] -15.5% | [18] -47.1%
inactive: [1] 30.3% | [2] 46.9% | [4] 22.8% | [7] 18.4% | [10] 20.8% | [11] 42.4% | [13] 19.1% | [17] 11.8%

CCOCCOCCOCCOCCOCCOCCOCCOCCOCCO (tested in a mixture with another compound)
active: [19] 0.0792% | [6] -39.9% | [7] -49.5% | [8] -52.4% | [9] -33.3% | [10] 5.89% | [15] -16.8%
inactive: [1] 12.7% | [2] 10.5% | [3] 19.1% | [20] 13.1% | [5] 32.8% | [12] 21.3% | [13] 38.2% | [16] 39.6% | [17] 55.7% | [18] 16.6%

CCCCC/C=C/C(=O)CCc1ccc(O)c(OC)c1
inactive: [1] 91.2% | [2] 81.3% | [3] 37% | [19] 110% | [4] 103% | [6] 27.6% | [7] 96.7% | [8] 53.4% | [10] 88.6% | [11] 127% | [13] 86.7% | [15] 55.8% | [16] 104% | [18] 73.3%

COc1cc(CNCCCCCCN2C(=O)c3cccc4cccc(c34)C2=O)ccc1O
active: [8] 0.634%
inactive: [1] 89.3% | [2] 70.5% | [3] 23.8% | [19] 85.4% | [4] 63.7% | [6] 45.4% | [7] 49.2% | [10] 69% | [11] 116% | [13] 69% | [15] 90.1% | [16] 106% | [18] 65.3%

O=C(N/N=C\c1cc(Cl)ccc1[N+](=O)[O-])c1ccco1
inactive: [1] 106% | [2] 99.8% | [3] 104% | [19] 128% | [20] 89.5% | [6] 102% | [7] 93.6% | [8] 123% | [9] 109% | [10] 101% | [11] 118% | [12] 105% | [13] 130% | [14] 127% | [15] 107% | [16] 100% | [17] 100% | [18] 83.7%

COc1ccc(-c2cc(-c3cccc(NS(C)(=O)=O)c3)nc(N)c2C#N)cc1
active: [15] -48.4% | [16] -14.3%
inactive: [1] 22% | [2] 43.3% | [3] 31.9% | [4] 36.4% | [6] 19% | [7] 19.7% | [8] 16.1% | [10] 37.6% | [12] 51.3% | [13] 20.3% | [14] 73.4% | [18] 57.5%

CN(C)CCN=c1nc2c(c(N)n1-c1ccccc1)c(=S)n(-c1ccccc1)c(=S)n2-c1ccccc1
inactive: [1] 39.8% | [2] 52.3% | [19] 47.7% | [5] 40.3% | [8] 34.7% | [10] 33.6% | [11] 63.1% | [12] 41.7% | [13] 76.3% | [14] 36.3% | [16] 12.3% | [17] 58.7%
active: [3] 3.1% | [6] -8.26% | [7] 3.92% | [9] -4.61% | [15] -48.7% | [18] -19.4%

ClCCOCCn1cnc2c(Cl)nc(Cl)nc21
inactive: [1] 92.4% | [2] 63.3% | [3] 88% | [19] 92.7% | [5] 93.1% | [7] 79.8% | [8] 41.5% | [9] 93.1% | [10] 62.7% | [11] 102% | [13] 97.4% | [14] 59% | [15] 58.8% | [16] 12.4% | [17] 101% | [18] 80.9%
active: [20] -4.35%

C[N+](C)(C)c1ncnc2nc[nH]c12
inactive: [1] 89.1% | [2] 108% | [3] 84% | [19] 103% | [20] 83% | [5] 98.3% | [6] 102% | [7] 98.6% | [8] 78.4% | [9] 103% | [10] 102% | [11] 80.3% | [12] 103% | [13] 97.3% | [15] 112% | [16] 101% | [17] 94.1% | [18] 91.7%

CCCCCCCCCCCCCCCCCC(=O)OCCCCCCC
inactive: [1] 90.8% | [2] 105% | [3] 87.6% | [20] 88% | [6] 85% | [9] 96.8% | [10] 102% | [11] 106% | [12] 110% | [13] 105% | [15] 101% | [16] 109% | [18] 99.6%

COc1ccc2c(c1)sc1nc(-c3ccccc3)c(-c3ccc(O)c(OC)c3)n12
inactive: [2] 96.3% | [3] 99.8% | [19] 120% | [4] 101% | [20] 77.5% | [5] 76.6% | [6] 78.1% | [7] 71.2% | [8] 17.2% | [9] 78.5% | [10] 97.5% | [11] 107% | [12] 102% | [13] 96% | [14] 72.8% | [15] 83.5% | [16] 84.6% | [17] 64.6% | [18] 111%

C#Cc1ccc(-n2c(/C=C/c3ccc(O)cc3)nc3ncccc3c2=O)cc1
inactive: [2] 75.9% | [3] 34.3% | [19] 93.7% | [4] 49.8% | [20] 55.9% | [6] 85.7% | [7] 101% | [8] 18.1% | [9] 46.9% | [10] 75.2% | [11] 97.4% | [12] 61% | [13] 45.5% | [14] 62.5% | [16] 64% | [17] 55% | [18] 67.4%
active: [5] -1.24% | [15] 4.59%

O=S(=O)(NCCCNc1nccc(-c2c(-c3ccc(F)cc3)nc3sccn23)n1)c1ccc(F)cc1
active: [3] 3.14% | [18] -2.52%
inactive: [2] 52.3% | [19] 38.3% | [4] 30.8% | [20] 29.9% | [5] 56.3% | [6] 17.5% | [7] 22.6% | [8] 25.5% | [9] 32.1% | [10] 17.7% | [11] 62.7% | [12] 57.5% | [13] 59.7% | [14] 18.6% | [15] 55.4% | [16] 66.8% | [17] 31.3%

O=C1/C(=C\c2ccc(F)cc2)CN(C(=O)c2ccccc2)C/C1=C\c1ccc(F)cc1
active: [6] -12.6% | [7] 4.36% | [8] -15.1% | [9] -19.5% | [10] 3.54%
inactive: [2] 14.1% | [3] 38.7% | [19] 79.7% | [4] 24.3% | [20] 21.3% | [5] 52.3% | [11] 78.6% | [12] 27.3% | [13] 74.6% | [14] 21.8% | [15] 11.3% | [16] 28.1% | [17] 24.8% | [18] 57%

COc1ccc(S(=O)(=O)Nc2c(/C=C\c3cc(OC)c(OC)c(OC)c3)ccc(OC)c2O)cc1
inactive: [2] 20.9% | [3] 39.9% | [19] 39.9% | [4] 22.7% | [20] 32.9% | [6] 13.5% | [8] 10.5% | [11] 29.5% | [12] 53% | [13] 18.5% | [14] 33.2% | [18] 82.2%
active: [5] -19.9% | [7] 8.7% | [9] 7.59% | [10] -0.813% | [15] -8.9% | [16] -8.12% | [17] -2.42%

COc1ccc2c(c1)nc(N)c1c3cccnc3cn21
active: [20] -15.7% | [5] -9.56% | [8] 6.83% | [10] 4.95% | [13] 9.24% | [17] -2.31%
inactive: [1] 66.5% | [3] 42.3% | [4] 37.8% | [6] 22.7% | [7] 30.9% | [9] 34.3% | [14] 17.8% | [15] 20.4% | [16] 43.1% | [18] 62.6%
